High-throughput results (PubChem BioAssay)
Pf growth 96h – Primary qHTS for delayed death inhibitors of the malarial parasite plastid, 96 hour incubation; P. falciparum luciferase reporter growth, 96 h; AID 504834, 2011; Potency, µM (titrated, usually from 28.7 µM), for inactives: top-dose activity change, negative = inhibition, hits mostly inhibitors; 320,000 tested, 6.9% active
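Delayed-death screen, second-generation endpoint: infected erythrocytes, 2% hematocrit, 0.05% parasitemia final; 96 hours at 37 C, 5% CO2; luciferase detection reagent; luminescence decrease equals reduced growth.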
AMA1 RON2 block – qHTS for Inhibitors of AMA1-RON; Towards Development of Antimalarial Drug Lead: Primary Screen. AlphaScreen AMA1-biotinylated RON2 peptide binding. Potency, µM (titrated, usually from 58.2 µM), inactives show top-dose activity change, negative = inhibition, usual class: inhibitors. 360,000 tested, 0.2% active;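 also: 0% = vehicle wells and -100% = peptide control; nearly all actives have a fitted effect of over 45% in size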
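AMA1 (3D7) with his tag at 25 nM final met compounds first, then biotinylated RON2 peptide at 25 nM; detection used donor plus acceptor beads, 10 µg/mL apiece, read by AlphaScreen after 30 min at room temperature.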
Pf growth 48h – Primary qHTS for delayed death inhibitors of the malarial parasite plastid, 48 hour incubation. 310,000 tested, 5.9% active. P. falciparum luciferase growth in erythrocytes, 48 h. Potency, µM (series often up to 28.7 µM), without a hit: at the highest dose activity change, negative = inhibition, hits mostly inhibitors
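Parasite viability was followed by luminescence of a genomically integrated firefly luciferase. Cultures held 0.1% parasitemia at 2% hematocrit (final), incubated under 5% CO2 at 37 C.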
HCV inh – qHTS Assay for Inhibitors of Hepatitis C Virus (HCV). Huh7.5.1 HCVcc-Cre infection, luciferase reporter, 44 h. Potency, µM (top dose mostly 41.8 µM), for the others: at the highest dose activity change, negative = inhibition, usual class: inhibitors. 340,000 tested, 3.4% active. AID 651820, 2012
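Infectious HCV cell culture screen: compound-treated cells (1,000/well, pre-plated 4 h) are infected with HCVcc-Cre at roughly 0.5 moi and grown 44 h. Infection is quantified by luciferase signal after 15 min substrate incubation at room temperature.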
Numbers without * were called inactive; [ ] = another dose, or the depositor's remark. Compounds with a hit are over-represented: about 11% of the library has one in this group of screens. Calls follow the shape of the dose curve; as a rule, active = well fitted curve in the direction sought with a large enough effect; inconclusive = small, poorly fitted or top-dose-only effect, or another doubt; inactive = no such curve, though single readings can be large; an effect the other way counts as inactive or inconclusive. Unless noted, % is scaled to controls: 0 for no effect and ±100 for the full control effect; potency is read from the fitted curve at half-maximal effect.

What do the screens show for `COc1ccc2c(c1OC)C(=O)N1c3ccccc3C(=O)N(c3ccccc3F)C21` (stereo unspecified)?
Pf growth 96h: 11.7µM*; AMA1 RON2 block: 0.0%; Pf growth 48h: 10.4µM*; HCV inh: inconclusive

What do the screens show for `Cn1nnc(NC(=S)NC(=O)Cc2ccccc2)n1`?
Pf growth 96h: 2.08µM*; AMA1 RON2 block: 61.8%; Pf growth 48h: -17.8%; HCV inh: 1.2%

Results for Cn1cccc1Cc1nnc(SCC(=O)Nc2ccc3c(c2)OCO3)n1CCc1ccccc1 ?
Pf growth 96h: inconclusive; AMA1 RON2 block: -15.1%; Pf growth 48h: inconclusive; HCV inh: -14.4%

What do the screens show for `O=C(Nc1nc2ccccc2n1CCN1CCCCC1)c1ccco1`?
Pf growth 96h: inconclusive; AMA1 RON2 block: -7.2%; Pf growth 48h: 3.4%; HCV inh: -8.7%

What do the screens show for `CC(C)Oc1ccc(N2CC(C(=O)Nc3ccc4c(c3)OCO4)CC2=O)cc1` (stereo unspecified)?
Pf growth 96h: 14.7µM*; AMA1 RON2 block: 2.5%; HCV inh: -17.5%

How did OC1(c2cccc(C(F)(F)F)c2)CCN(c2ccc(-c3ccccc3)nn2)CC1 do in these assays?
Pf growth 96h: 3.7µM*; AMA1 RON2 block: -1.5%; Pf growth 48h: 117.8%; HCV inh: inconclusive

Results for O=C1C=C(NCc2ccccc2)c2ccccc2C1=O ?
Pf growth 96h: -4.6%; AMA1 RON2 block: -5.7%; Pf growth 48h: inconclusive; HCV inh: inconclusive

What do the screens show for `CCN(CC)CCCCCCCCOC(=O)c1cc(OC)c(OC)c(OC)c1`?
Pf growth 96h: 10.4µM*; AMA1 RON2 block: 7.5%; Pf growth 48h: 9.28µM*; HCV inh: 0.562µM*

Results for O=C1CSC(=S)N1c1ccc(F)cc1 ?
Pf growth 96h: 19.0%; Pf growth 48h: -4.1%

Results for Cc1ccc(C(NC(=O)c2ccccc2)C(Cl)Cl)cc1 (stereo unspecified) ?
Pf growth 96h: 4.15µM*; AMA1 RON2 block: -3.0%; Pf growth 48h: inconclusive; HCV inh: inconclusive

How did Cc1ccc2cc(CN(CCN(C)C)C(=S)Nc3ccccc3)c(=O)[nH]c2c1C do in these assays?
Pf growth 96h: 1.0%; AMA1 RON2 block: -1.7%; Pf growth 48h: -21.9%; HCV inh: 10µM*

What do the screens show for `Cn1cccc1Cc1nnc(SCC(=O)Nc2ccc3c(c2)OCCO3)n1CCc1ccccc1`?
Pf growth 96h: 11.7µM*; AMA1 RON2 block: -16.2%; HCV inh: -16.6%

Results for COc1ccc(OC)c(CNC(=O)CCc2cn(C)c3ccccc23)c1 ?
Pf growth 96h: 3.7µM*; AMA1 RON2 block: 0.0%; Pf growth 48h: 7.6%; HCV inh: -16.6%

What do the screens show for `Cc1c(C)n(Cc2ccccc2)c2ncnc(NN)c12`?
Pf growth 96h: -7.5%; AMA1 RON2 block: 40.4%; Pf growth 48h: 8.1%[0.00184 µM]; HCV inh: 11.2µM*

Results for COc1ccc(N2CCn3c2nc2c3c(=O)n(CCCc3ccccc3)c(=O)n2C)cc1 ?
Pf growth 96h: inconclusive; Pf growth 48h: 7.0%

What do the screens show for `CCCCC(=O)NC(=S)Nc1cccc(NC(=O)c2ccco2)c1`?
Pf growth 96h: -0.5%; AMA1 RON2 block: 7.3%; Pf growth 48h: 13.3%; HCV inh: inconclusive

How did COc1ccccc1OCCCC(=O)Nc1nnc(C2CCCO2)s1 (stereo unspecified) do in these assays?
Pf growth 96h: -3.4%; AMA1 RON2 block: 1.6%; Pf growth 48h: -1.6%; HCV inh: 22.7%

What do the screens show for `CC(=O)c1c(C)[nH]c(C(=O)OCCOc2ccccc2)c1C`?
Pf growth 96h: 373.7%; AMA1 RON2 block: -7.0%; Pf growth 48h: 465.8%; HCV inh: 8.91µM*

Results for Cc1csc(CN(C)C(=O)CC2C(=O)NCCN2Cc2ccc(Cl)c(F)c2)n1 (stereo unspecified) ?
Pf growth 96h: 9.28µM*; AMA1 RON2 block: 15.0%; Pf growth 48h: -10.5%; HCV inh: 18.1%

What do the screens show for `COc1ccc(N2CCN(CC(=O)c3ccccc3)CC2)cc1`?
Pf growth 96h: -16.1%; AMA1 RON2 block: -4.0%; Pf growth 48h: -7.3%; HCV inh: 5.4%

Results for COc1cccc(CNC(=O)C2CCN(c3cnccn3)CC2)c1 ?
Pf growth 96h: inconclusive; AMA1 RON2 block: 7.1%; Pf growth 48h: 11.1%; HCV inh: 30.0%

Results for Cc1cccc2cc(CN(CC3CCCO3)C(=S)Nc3ccccc3)c(=O)[nH]c12 (stereo unspecified) ?
Pf growth 96h: 125.2%; AMA1 RON2 block: -7.8%; Pf growth 48h: -7.7%; HCV inh: inconclusive

How did COc1cccc(CN(C)C(=O)c2cccc(S(=O)(=O)N3CCN(c4ccccc4)CC3)c2)c1OC do in these assays?
AMA1 RON2 block: -6.7%; HCV inh: 7.08µM*

Results for CCN(Cc1ccccc1)C(c1ccc(C)cc1)c1nnnn1C(C)(C)C (stereo unspecified) ?
Pf growth 96h: 8.28µM*; AMA1 RON2 block: -12.7%; HCV inh: 4.2%

How did COc1ccc(S(=O)(=O)N2CCOC23CCN(S(=O)(=O)c2cc(C)ccc2OC)CC3)cc1 do in these assays?
Pf growth 96h: -6.3%; AMA1 RON2 block: -11.0%; Pf growth 48h: inconclusive; HCV inh: -8.3%

How did CCCCN(CC)CCCNC(=O)c1cn(CC(C)C)c(=O)c2c1c1ccccc1n2C do in these assays?
Pf growth 96h: -25.2%; AMA1 RON2 block: -3.6%; Pf growth 48h: 13.1µM*; HCV inh: inconclusive

What do the screens show for `COc1cccc(CN(CC2CCCO2)S(=O)(=O)c2ccc(-n3cnnn3)c(OC)c2)c1` (stereo unspecified)?
Pf growth 96h: 10.8%; AMA1 RON2 block: 7.5%; Pf growth 48h: inconclusive; HCV inh: -16.9%

Results for Cc1cccc(OCc2nnc(SCC(=O)N3c4ccccc4CCc4ccccc43)o2)c1 ?
Pf growth 96h: inconclusive; AMA1 RON2 block: -1.1%; Pf growth 48h: 10.4µM*; HCV inh: -26.5%

What do the screens show for `Cc1ccc(Oc2ccccc2/C=C/C(=O)O)cc1`?
Pf growth 96h: 16.5%; AMA1 RON2 block: -3.1%; Pf growth 48h: -0.6%; HCV inh: 17.5%

Results for Cn1cnc2cc(NCc3cccs3)ccc21 ?
Pf growth 96h: 10.4µM*; AMA1 RON2 block: -1.4%; Pf growth 48h: 51.8%; HCV inh: 15.6%

Results for Clc1ccc(CO/N=C(\Cn2ccnc2)c2ccc(Cl)cc2Cl)c(Cl)c1 ?
Pf growth 96h: 1.9µM*; Pf growth 48h: 4.26µM*
